# According to PubChem BioAssay (NCI):
# Compounds without any hit were thinned out: in the full panel of roughly 83,000, 20% have a hit.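 Percent growth is the endpoint: 0 to 100 indicates growth inhibition (40 means 60% inhibition), 0 means no net growth, and negative values indicate cell death.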 The source made the active and inactive calls.
# Test system: HOP-92 NSCLC
# Assay: NCI-60 one-dose screen, 48 h (100 = growth as untreated, 0 = no growth, -100 = all killed)
# Conditions: 10 µM
# Method: Growth inhibition of the HOP-92 human Non-Small Cell Lung tumor cell line is measured as a screen for anti-cancer activity. Cells are grown in 96 well plates and exposed to the test compound for 48 hours. Compounds are tested at a single concentration, which is 10^-5 M for most compounds. The reported endpoint is percent growth (GI% or GIPRCNT), where numbers from 0 - 100% represent growth inhibition, and numbers from -100% - 0 represent cell death. For example, a value of 40 represents 60% growth inhibition. A value of 0 means no net growth occurred over the course of the experiment. A value of -40 indicates 40% of cells at the beginning of the experiment died by the end of the experiment. A value of -100 means all cells are dead at the end of the experiment.
# NCI-60 Human Tumor Cell Lines Screen was performed using the standard one-dose NCI protocol, which is described in more detail at https://dtp.cancer.gov/discovery_development/nci-60/default.htm.
# Compounds with GIPRCNT values below 10 were considered active. Activity score was based on GIPRCNT using the following formula: […]
# Score is 0 for GIPRCNT values of 100 or above, 50 for GIPRCNT values of 0, and 100 for GIPRCNT values of -100.
row,Structure (SMILES),growth
1,c1c(-c2cc(C3CC3)[nH]n2)n[nH]c1C1CC1,89% (inactive)
2,CCCCCCCCCCC1CO1 (stereo not given),89.7% (inactive)
3,CC(=O)c1ccc(C(C)(C)C)cc1,80.6% (inactive)
4,CCN(CC)c1ccc2nc3ccc(=[N+](CC)CC)cc-3oc2c1,15.7% (inactive)
5,CC1CCC(C(=O)O)N1 (stereo not given),102% (inactive)
6,c1ccc(Sc2ccccc2)cc1,90.9% (inactive)
7,Nc1ccc(N)c([N+](=O)[O-])c1,109% (inactive)
8,O=C(NC1CCCCC1)OCc1c(COC(=O)NC2CCCCC2)c(-c2ccc(Cl)c(Cl)c2)n2c1CCC2,-1.46% (active)
9,O=[N+]([O-])c1ccc(-c2noc(-c3cccs3)n2)cc1,91.8% (inactive)
10,CCOC(=O)C(=O)C=P(c1ccccc1)(c1ccccc1)c1ccccc1,96.5% (inactive)
11,COC(=O)C(C)Oc1ccc(OC#N)cc1 (stereo not given),95.3% (inactive)
12,c1ccc2c(c1)Sc1ccccc1S2,81.8% (inactive)
13,COc1ccccc1NC(=O)C1=C(C)NC(C)=C(C(=O)Nc2ccccc2OC)C1c1cccc([N+](=O)[O-])c1,56.8% (inactive)
14,COC(=O)C(O)c1ccccc1 (stereo not given),95.6% (inactive)
15,CCN(CC)C(=O)/C=C(/C)c1ccccc1,80.2% (inactive)
16,O=[N+]([O-])c1ccc(N=Nc2ccccc2)cc1,94% (inactive)
17,COS(=O)(=O)c1ccc(Br)cc1,98.1% (inactive)
18,CC(C)=NNc1ccc([N+](=O)[O-])cc1[N+](=O)[O-],80.2% (inactive)
19,C=CC[N+](C)(C)C,86% (inactive)
20,Cc1cc(C(O)(c2ccc(Nc3ccccc3)cc2)c2ccc(Nc3ccc(S(=O)(=O)O)cc3)cc2)ccc1N (stereo not given),-23.8% (active)

row,Structure (SMILES),growth
1,CO[C@H]1C[C@@H]2CC[C@@H](C)[C@@](O)(O2)C(=O)C(=O)N2CCCC[C@H]2C(=O)O[C@H]([C@H](C)C[C@@H]2CC[C@@H](O)[C@H](OC)C2)CC(=O)[C@H](C)C=C(C)[C@@H](O)[C@@H](OC)C(=O)[C@H](C)C[C@H](C)/C=C/C=C/C=C1C,30.7% (inactive)
2,CC(C)OC(=O)c1cc(NC(=S)OC(C)C)ccc1Cl,73.8% (inactive)
3,Cc1cc(OCCO)cc(C)c1Cl,114% (inactive)
4,N#CSc1cc(S(N)(=O)=O)ccc1N,135% (inactive)
5,CCCCOC(=O)c1ccc(C(C)C)cc1,88.2% (inactive)
6,O=[N+]([O-])c1cccc(N=Nc2ccc(O)cc2O)c1,47.4% (inactive)
7,Cc1ccc(C)n1-c1ccsc1C(=O)NNC(=O)C(Cl)Cl,90.5% (inactive)
8,O=c1[nH][nH]c(=O)c2cc([N+](=O)[O-])ccc12,107% (inactive)
9,COc1cc2cc(OC(C)=O)c3cc4c(cc3c2c(OC)c1OC)OCO4,96.3% (inactive)
10,CCCC(=O)c1cc(C)ccc1OC,81.5% (inactive)
11,CC1C(=O)c2ccccc2CC1C(=O)O (stereo not given),101% (inactive)
12,CCCCC(CC)COC(C)=O (stereo not given),95.6% (inactive)
13,N#CC(=Nc1cccc(F)c1)C1=C(O)c2ccccc2C1=O,63.8% (inactive)
14,CCOC(=O)c1[nH]c(C)c(C(=O)O)c1C,104% (inactive)
15,CC(=O)OCC(=O)[C@@]1(O)CC[C@H]2[C@@H]3CC[C@@H]4C[C@H](O)CC[C@]4(C)[C@H]3C(=O)C[C@@]21C,93.4% (inactive)
16,c1csc(-c2cc(-c3cc(-c4cccs4)[nH]n3)n[nH]2)c1,93.6% (inactive)
17,CCc1nc(N)nc(N)c1-c1ccc(Cl)cc1,97.7% (inactive)
18,S=C(Nc1ccccc1)N1CCCCC1,93.3% (inactive)
19,O=C1C[C@H](c2ccccc2)[C@H](c2ccccc2)C1,70.9% (inactive)
20,C/C(=N\NC(=O)c1ccccc1N)c1ccccc1O,18.2% (inactive)
